Measurements from PubChem BioAssay (EPA / NIEHS).
Records with an inconclusive call do not appear. Activity calls are given as the source filed them. How the source made its calls, unless noted: active means hit-call score of the fitted dose curve at least 0.9, where 1 is the maximum; inactive means score below 0.9.

Legend:
[1] = ATG_TCF_b_cat_CIS: Attagene CIS-FACTORIAL HepG2 Assay for human T-Cell-Factor with beta-catenin (TCF/b-cat) (AID 2282965); settings: HepG2 TCF/beta-catenin cis-reporter transcription, actives raise or lower the signal
In short: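 HepG2, transient MRTU transfection, cis-element-driven reporters (endogenous TFs). 24 h compound exposure. Readout: reporter mRNA by RT-PCR + 6-FAM primer extension, HpaI digest, capillary electrophoresis. Gain/loss fit vs DMSO baseline.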

[2] = ATG_TAL_CIS: Attagene CIS-FACTORIAL HepG2 Assay for human TAL Basal Promoter (AID 2282966); settings: HepG2 Attagene cis-factorial TAL promoter reporter; actives raise or lower the signal;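 further: background control endpoint measuring basal TAL promoter reporter mRNA not a specific factor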
In short: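 Endogenous transcription-factor activity is sensed in HepG2 cells through transfected cis-promoter reporter constructs. After 24 h dosing, reporter transcripts are quantified by RT-PCR and capillary electrophoresis. Gain or loss of signal is fitted relative to DMSO.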

[3] = ATG_TGFb_CIS: Attagene CIS-FACTORIAL HepG2 Assay for human Transforming Growth Factor (TGF) (AID 2282967); settings: HepG2 Attagene CIS TGFb reporter, mRNA transcription; actives raise or lower the signal
In short: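 Endogenous TGFB1-linked transcription factor activity read as reporter mRNA via RT-PCR and capillary electrophoresis, 24 h after dosing transiently transfected HepG2 cells. Gain or loss of signal fitted relative to DMSO.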

[4] = ATG_VDRE_CIS: Attagene CIS-FACTORIAL HepG2 Assay for human Vitamin D Receptor Element (VDRE) (AID 2282968); settings: HepG2 VDRE cis-reporter transcription, actives raise or lower the signal
In short: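 Compounds were applied for 24 h to HepG2 cells transfected with promoter-regulated reporter units. Total RNA was reverse-transcribed, and reporter amplicons were fluorescently labelled and sized by capillary electrophoresis.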

[5] = target: Estrogen receptor (Homo sapiens) (UniProt P03372); test: ATG_ERa_TRANS: Attagene TRANS-FACTORIAL HepG2 Assay for human Estrogen Receptor alpha (ERa) (AID 2282970; active means hit-call score of the fitted dose curve at least 0.9, where 1 is the maximum); settings: HepG2 Attagene TRANS ERa GAL4 reporter, mRNA
In short: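 Transfected HepG2 cells carrying GAL4-UAS-driven reporter units were dosed for 24 hours. Total RNA was reverse-transcribed, reporter sequences PCR-amplified, FAM-labelled, HpaI-digested and resolved by capillary electrophoresis. Increases over DMSO control defined activity.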

[6] = target: X-box-binding protein 1 (Homo sapiens) (UniProt P17861); test: ATG_Xbp1_CIS: Attagene CIS-FACTORIAL HepG2 Assay for human X-box Binding Protein 1 (XBP1) (AID 2282972); settings: HepG2 XBP1 cis-element reporter, Attagene multiplex; actives raise or lower the signal
In short: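 Multiplexed cis-reporter readout in transfected HepG2 liver cells. Exposure lasted 24 hours. Activity in either direction was fitted against DMSO as negative control and baseline.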

[7] = target: Nuclear receptor subfamily 1 group I member 3 (Homo sapiens) (UniProt Q14994); test: ATG_CAR_TRANS: Attagene TRANS-FACTORIAL HepG2 Assay for human Constitutive Androstane Receptor (CAR) (AID 2282969; active means hit-call score of the fitted dose curve at least 0.9, where 1 is the maximum;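 further: activators raise reporter mRNA above DMSO so AC50 marks induction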); settings: HepG2 Attagene TRANS-FACTORIAL CAR reporter
In short: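 Transiently transfected HepG2, multiplex TRANS reporters (CAR-Gal4 chimera driving GAL4-UAS reporter). 24 h dosing. Readout: reporter transcript by RT-PCR + capillary electrophoresis, fluorescence intensity; positive direction vs DMSO.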

[8] = ATG_GAL4_TRANS: Attagene TRANS-FACTORIAL HepG2 Assay for GAL4 (Internal Marker) (AID 2282976; active means hit-call score of the fitted dose curve at least 0.9, where 1 is the maximum); settings: HepG2 Attagene TRANS GAL4 internal marker reporter
In short: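 Fluorescence from capillary electrophoresis of labelled RT-PCR products quantifies reporter mRNA induction after 24 h dosing of HepG2 cells carrying transfected GAL4-UAS reporter transcription units. Vehicle DMSO serves as baseline.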

[9] = target: Steroid hormone receptor ERR1 (Homo sapiens) (UniProt P11474); test: ATG_ERRa_TRANS: Attagene TRANS-FACTORIAL HepG2 Assay for human Estrogen-Related Receptor alpha (ERRa) (AID 2282971; active means hit-call score of the fitted dose curve at least 0.9, where 1 is the maximum); settings: HepG2 Attagene TRANS reporter, ERRa transactivation
In short: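 HepG2 cells were transiently transfected with multiple GAL4-UAS reporter units, then dosed with compound for 24 h. Total RNA was reverse-transcribed, reporter cDNA PCR-amplified and fluorescently labelled, and fragments resolved by capillary electrophoresis; induction was compared with DMSO.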

[10] = ATG_M_19_TRANS: Attagene TRANS-FACTORIAL HepG2 Assay for M19 Transcription Factor (Internal Marker) (AID 2282974; active means hit-call score of the fitted dose curve at least 0.9, where 1 is the maximum); settings: HepG2 Attagene TRANS-FACTORIAL M19 internal marker reporter
In short: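 Using RT-PCR and capillary electrophoresis, reporter mRNA from transiently transfected human HepG2 cells was quantified following 24 h exposure; activity was fitted in the positive direction against DMSO.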

Chain of Steroid hormone receptor ERR1 (Homo sapiens) (P11474 whole entry, looked up, the tested form may be a part): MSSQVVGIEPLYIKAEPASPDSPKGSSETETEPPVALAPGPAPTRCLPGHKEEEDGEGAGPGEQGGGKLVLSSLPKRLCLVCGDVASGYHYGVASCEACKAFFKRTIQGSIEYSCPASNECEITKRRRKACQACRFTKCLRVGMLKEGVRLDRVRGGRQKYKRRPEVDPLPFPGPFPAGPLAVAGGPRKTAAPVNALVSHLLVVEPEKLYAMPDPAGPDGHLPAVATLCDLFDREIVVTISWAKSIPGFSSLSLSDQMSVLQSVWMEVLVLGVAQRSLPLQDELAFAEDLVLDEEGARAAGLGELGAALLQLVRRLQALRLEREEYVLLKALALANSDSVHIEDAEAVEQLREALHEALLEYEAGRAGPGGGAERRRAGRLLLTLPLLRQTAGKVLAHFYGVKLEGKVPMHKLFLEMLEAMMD
Chain of Estrogen receptor (Homo sapiens) (P03372 whole entry, looked up, the tested form may be a part): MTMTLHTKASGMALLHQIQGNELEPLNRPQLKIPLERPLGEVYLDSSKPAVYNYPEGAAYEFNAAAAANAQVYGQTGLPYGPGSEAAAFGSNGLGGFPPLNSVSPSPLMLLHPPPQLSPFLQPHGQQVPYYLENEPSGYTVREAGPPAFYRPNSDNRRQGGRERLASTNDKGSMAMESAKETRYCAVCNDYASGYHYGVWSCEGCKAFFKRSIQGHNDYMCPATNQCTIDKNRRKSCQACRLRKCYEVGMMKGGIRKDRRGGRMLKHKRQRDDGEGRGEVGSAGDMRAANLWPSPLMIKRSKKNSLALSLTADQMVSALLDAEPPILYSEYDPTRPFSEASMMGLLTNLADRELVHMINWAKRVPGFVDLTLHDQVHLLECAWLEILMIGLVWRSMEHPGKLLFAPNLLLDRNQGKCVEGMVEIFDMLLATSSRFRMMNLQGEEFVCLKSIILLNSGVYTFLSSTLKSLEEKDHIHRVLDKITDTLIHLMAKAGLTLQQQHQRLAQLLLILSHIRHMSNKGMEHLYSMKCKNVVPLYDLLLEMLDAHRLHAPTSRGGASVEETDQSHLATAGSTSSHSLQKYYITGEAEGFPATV
Chain of X-box-binding protein 1 (Homo sapiens) (P17861 whole entry, looked up): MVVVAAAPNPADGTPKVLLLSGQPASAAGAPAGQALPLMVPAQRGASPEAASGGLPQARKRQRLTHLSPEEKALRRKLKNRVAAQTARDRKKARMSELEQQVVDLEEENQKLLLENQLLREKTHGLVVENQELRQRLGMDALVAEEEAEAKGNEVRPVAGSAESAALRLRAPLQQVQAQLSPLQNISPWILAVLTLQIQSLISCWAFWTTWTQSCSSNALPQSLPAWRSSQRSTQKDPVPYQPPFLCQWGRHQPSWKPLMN
Chain of Nuclear receptor subfamily 1 group I member 3 (Homo sapiens) (Q14994 whole entry, looked up, the tested form may be a part): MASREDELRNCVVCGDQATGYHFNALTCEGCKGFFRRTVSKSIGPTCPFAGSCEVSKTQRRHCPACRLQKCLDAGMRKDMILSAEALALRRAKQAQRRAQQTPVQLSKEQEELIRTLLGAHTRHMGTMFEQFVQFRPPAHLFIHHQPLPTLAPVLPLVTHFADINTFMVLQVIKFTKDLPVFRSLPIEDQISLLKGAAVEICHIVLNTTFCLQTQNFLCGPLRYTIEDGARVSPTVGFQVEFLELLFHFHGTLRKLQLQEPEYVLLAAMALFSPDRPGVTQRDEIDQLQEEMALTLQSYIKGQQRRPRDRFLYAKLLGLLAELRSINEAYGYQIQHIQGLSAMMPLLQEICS

In the case of `CCCCCCCCCOS(=O)(=O)O`, the outcome [1] is reported as “inactive”, the outcome [2] is reported as “inactive” and the outcome [3] is reported as “inactive”. The outcome [4] was “inactive”, the AC50 [5] was 20.1 µM (active) and the outcome [6] was “inactive”.

With `O=S(=O)(O)c1cc(S(=O)(=O)O)c2c(N=Nc3ccccc3)c(O)ccc2c1` the outcome [1] was “inactive”, the outcome [2] was “inactive” and the outcome [3] was “inactive”. For the same compound, the outcome [4] was “inactive”, the outcome [7] was “inactive” and the outcome [8] was “inactive”.

For `O=S1(=O)CC(Cl)(Cl)C(Cl)(Cl)C1`, the outcome [1] was “inactive”, the outcome [2] was “inactive” and the outcome [3] was “inactive”. For the same compound, the AC50 [4] was 3.71 µM (active), the outcome [5] was “inactive” and the outcome [9] was “inactive”. The outcome [6] was “inactive” and the outcome [10] was “inactive”.

In the case of `CCCCCCCCCCCCN1CCOCC1`, the outcome [1] is reported as “inactive”, the outcome [2] is reported as “inactive” and the outcome [3] is reported as “inactive”. For the same compound, the AC50 [4] was 60.6 µM (active), the outcome [5] was “inactive” and the outcome [9] was “inactive”. For the same compound, the AC50 [6] was 46.9 µM (active) and the outcome [8] was “inactive”.

For `O=C(O)c1ccccc1O`, the outcome [1] was “inactive”, the outcome [2] was “inactive” and the outcome [3] was “inactive”. The outcome [4] was “inactive”, the outcome [5] was “inactive” and the outcome [9] was “inactive”. The outcome [10] was “inactive” and the outcome [8] was “inactive”.

For `CC(O)CN` (stereo not given), the outcome [1] was “inactive”, the outcome [2] was “inactive” and the outcome [3] was “inactive”. For the same compound, the outcome [4] was “inactive”, the outcome [5] was “inactive” and the outcome [9] was “inactive”. For the same compound, the outcome [6] was “inactive”, the outcome [10] was “inactive” and the outcome [8] was “inactive”.

For `CC(=O)CCC(=O)O`, the outcome [1] was “inactive”, the outcome [2] was “inactive” and the outcome [3] was “inactive”. For the same compound, the outcome [4] was “inactive”, the outcome [7] was “inactive” and the outcome [6] was “inactive”. The outcome [10] was “inactive”.

With `CC=CC(=O)C1=C(C)C=CCC1(C)C` the outcome [1] was “inactive”, the outcome [2] was “inactive” and the outcome [3] was “inactive”. The outcome [4] was “inactive”, the outcome [7] was “inactive” and the outcome [9] was “inactive”. For the same compound, the outcome [6] was “inactive”, the outcome [10] was “inactive” and the outcome [8] was “inactive”.

With `O=C1CCCCCCCCCCCC(=O)OCCO1` the outcome [1] was “inactive”, the outcome [2] was “inactive” and the outcome [3] was “inactive”. The outcome [4] was “inactive”, the outcome [7] was “inactive” and the outcome [9] was “inactive”. For the same compound, the outcome [6] was “inactive” and the outcome [10] was “inactive”.

In the case of `CCC(C)C1CCCCC1=O` (stereo not given), the outcome [1] is reported as “inactive”, the outcome [2] is reported as “inactive” and the outcome [3] is reported as “inactive”. The outcome [4] was “inactive”, the outcome [5] was “inactive” and the outcome [9] was “inactive”. For the same compound, the outcome [10] was “inactive” and the outcome [8] was “inactive”.

With `CCCCC/C=C\C=C\C(=O)OCC` the outcome [1] was “inactive”, the outcome [2] was “inactive” and the AC50 [3] was 74.2 µM (active). For the same compound, the outcome [4] was “inactive”, the outcome [5] was “inactive” and the AC50 [6] was 61.1 µM (active).

In the case of `CC/C=C\CCCCO`, the outcome [1] is reported as “inactive”, the outcome [2] is reported as “inactive” and the outcome [3] is reported as “inactive”. The outcome [4] was “inactive”, the outcome [5] was “inactive” and the outcome [6] was “inactive”. The outcome [10] was “inactive” and the outcome [8] was “inactive”.

For `C=C/C(C)=C/C/C=C(\C)CCC=C(C)C`, the outcome [1] was “inactive”, the outcome [2] was “inactive” and the outcome [3] was “inactive”. For the same compound, the outcome [4] was “inactive”, the outcome [5] was “inactive” and the outcome [6] was “inactive”.

In the case of `O=C(O)c1cccc(Cl)n1`, the outcome [1] is reported as “inactive”, the outcome [2] is reported as “inactive” and the outcome [3] is reported as “inactive”. For the same compound, the outcome [4] was “inactive”, the outcome [5] was “inactive” and the outcome [6] was “inactive”. For the same compound, the outcome [10] was “inactive”.

In the case of `CC(C)COC(=O)c1ccccc1`, the outcome [1] is reported as “inactive”, the outcome [2] is reported as “inactive” and the outcome [3] is reported as “inactive”. The outcome [4] was “inactive”, the outcome [5] was “inactive” and the outcome [6] was “inactive”.

With `CC(C)C(=O)OCC=Cc1ccccc1` the outcome [1] was “inactive”, the outcome [2] was “inactive” and the outcome [3] was “inactive”. The outcome [4] was “inactive”, the outcome [5] was “inactive” and the outcome [6] was “inactive”. For the same compound, the outcome [10] was “inactive”.

In the case of `CCCCCc1cccc(=O)o1`, the outcome [1] is reported as “inactive”, the outcome [2] is reported as “inactive” and the outcome [3] is reported as “inactive”. The outcome [4] was “inactive”, the outcome [5] was “inactive” and the outcome [6] was “inactive”. The outcome [10] was “inactive”.

In the case of `O=C1OC2(c3ccc(O)cc3Oc3cc(O)ccc32)c2ccccc21`, the outcome [1] is reported as “inactive”, the outcome [2] is reported as “inactive” and the outcome [3] is reported as “inactive”. The outcome [4] was “inactive”, the AC50 [5] was 27.7 µM (active) and the outcome [6] was “inactive”. The outcome [10] was “inactive”.

For `CCCCCCCCCCCCOC(C)=O`, the outcome [1] was “inactive”, the outcome [2] was “inactive” and the outcome [3] was “inactive”. For the same compound, the outcome [4] was “inactive”, the outcome [5] was “inactive” and the outcome [6] was “inactive”. The outcome [10] was “inactive” and the outcome [8] was “inactive”.

For `FC(F)(F)c1ccc(Cl)c(Cl)c1`, the outcome [1] was “inactive”, the outcome [2] was “inactive” and the outcome [3] was “inactive”. The outcome [4] was “inactive”, the outcome [5] was “inactive” and the outcome [6] was “inactive”. For the same compound, the outcome [10] was “inactive”.

For `CC(=O)OC(C)(C)C1CC=C(C)CC1` (stereo not given), the outcome [1] was “inactive”, the outcome [2] was “inactive” and the outcome [3] was “inactive”. For the same compound, the outcome [4] was “inactive”, the AC50 [5] was 61.7 µM (active) and the outcome [6] was “inactive”. For the same compound, the outcome [10] was “inactive” and the outcome [8] was “inactive”.

For `NC(=O)c1cccnc1`, the outcome [1] was “inactive”, the outcome [2] was “inactive” and the outcome [3] was “inactive”. For the same compound, the outcome [4] was “inactive”, the outcome [5] was “inactive” and the outcome [6] was “inactive”. The outcome [10] was “inactive” and the outcome [8] was “inactive”.

In the case of `CC(CCO)CC(C)(C)C` (stereo not given), the outcome [1] is reported as “inactive”, the outcome [2] is reported as “inactive” and the outcome [3] is reported as “inactive”. The outcome [4] was “inactive”, the outcome [5] was “inactive” and the outcome [6] was “inactive”. The outcome [10] was “inactive”.

With `CCCCC1CCCCC(=O)O1` (stereo not given) the outcome [1] was “inactive”, the outcome [2] was “inactive” and the outcome [3] was “inactive”. For the same compound, the outcome [4] was “inactive”, the outcome [5] was “inactive” and the outcome [6] was “inactive”. The outcome [10] was “inactive”.

For `CCCCCC1C(=O)CCC1CC(=O)OC` (stereo not given), the outcome [1] was “inactive”, the outcome [2] was “inactive” and the outcome [3] was “inactive”. For the same compound, the outcome [4] was “inactive”, the outcome [5] was “inactive” and the outcome [6] was “inactive”.

For `CC(=N[Si](C)(C)C)O[Si](C)(C)C`, the outcome [1] was “inactive”, the outcome [2] was “inactive” and the outcome [3] was “inactive”. For the same compound, the outcome [4] was “inactive”, the outcome [5] was “inactive” and the outcome [6] was “inactive”. The outcome [10] was “inactive” and the outcome [8] was “inactive”.

For `CCC(C)(CCCC(C)C)OC(C)=O` (stereo not given), the outcome [1] was “inactive”, the outcome [2] was “inactive” and the outcome [3] was “inactive”. The outcome [4] was “inactive”, the outcome [5] was “inactive” and the outcome [6] was “inactive”. For the same compound, the outcome [10] was “inactive” and the outcome [8] was “inactive”.

In the case of `O=C(C=Cc1ccccc1)OCCCc1ccccc1`, the outcome [1] is reported as “inactive”, the outcome [2] is reported as “inactive” and the outcome [3] is reported as “inactive”. The outcome [4] was “inactive”, the AC50 [5] was 15.3 µM (active) and the outcome [6] was “inactive”. For the same compound, the outcome [10] was “inactive” and the outcome [8] was “inactive”.

In the case of `CC1=CCC(C(C)(C)O)CC1` (stereo not given), the outcome [1] is reported as “inactive”, the outcome [2] is reported as “inactive” and the outcome [3] is reported as “inactive”. The outcome [4] was “inactive”, the outcome [5] was “inactive” and the outcome [6] was “inactive”. For the same compound, the outcome [10] was “inactive”.

With `CN(C)CCC=C1c2ccccc2CCc2ccccc21` the AC50 [1] was 22.1 µM (active), the outcome [2] was “inactive” and the outcome [3] was “inactive”. The AC50 [4] was 23.7 µM (active), the outcome [5] was “inactive” and the AC50 [6] was 40 µM (active). For the same compound, the outcome [10] was “inactive”.
